Inconclusive results are not listed. The source made the active and inactive calls. The call rests on the fitted dose curve; in most records, active means well fitted inhibition curve with a large enough effect; inconclusive means small, poorly fitted or top-dose-only effect; inactive means no such curve, though single readings can be large or run the other way.
Potency means the concentration at half of the fitted maximal effect.

This test concerns the target Retinal dehydrogenase 2 (Homo sapiens) (UniProt O94788). In words: qHTS for Inhibitors of the Aldehyde Dehydrogenase Family (ALDH1A2) Confirmation screens (AID 2061314). Further: nearly all actives have a fitted effect of over 65% in size. Conditions: ALDH1A2 enzyme inhibition qHTS confirmation; series mostly up to 45.9 µM. (Quantitative high-throughput screening tests each substance at several concentrations.)
On to `CCc1nn2c(=O)c(S(=O)(=O)Nc3ccc(C)cc3C)c(C)nc2s1`, for which the Potency result was “inactive”.
Consider `CCC(=O)NC(C)c1cc(Cl)c2ccccc2c1O` (stereo not given), for which the Potency was 1.01 µM (active).
As for `Cc1ccc(N[S+](=O)([O-])c2cc3c(cc2N[C@@H](C)CO)NC(=O)CC3)cc1N[C@@H](C)CO`, the Potency was 2.83 µM (active).
`COc1cccc(CNc2ccc(S(=O)(=O)Nc3ccc(N4CCNCC4)nc3)cc2)c1O`: the Potency was 22.5 µM (active).
Regarding `O=C(O)c1cc(Br)c(O)c2ncccc12`, the Potency was 0.449 µM (active).

Values taken from PubChem BioAssay (NCATS).
